The target of experiment [1] is Tumor susceptibility gene 101 protein (Homo sapiens) (UniProt Q99816). In words: qHTS Assay for Iinhibitors of HIV-1 Budding by Blocking the Interaction of PTAP/TSG101: Hit Validation (AID 651600). Further: nearly all actives have a fitted effect of over 70% in size. Further: potency means the concentration at half of the fitted maximal effect. On activity change, negative = inhibition: on the % scale 0 is the no-effect control and ±100 the full control effect. The method in brief:
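Fluorescence polarization binding assay: Tsg101 binding domain (10 uM) mixed with compounds and FITC-labeled PTAP peptide (50 nM) in HEPES pH 7.5, 0.15 M NaCl, 0.01% Tween 20, EDTA, TCEP; 20 min at r.t.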

For experiment [2], the target named is Rap guanine nucleotide exchange factor 3 (Homo sapiens) (UniProt O95398). In words: Confirmatory qHTS for antagonist of cAMP-regulated guanine nucleotide exchange factor 3 (EPAC1) (AID 1645880).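 Further: plate controls were DMSO only for no effect and full effect of the ATA control for full effect; nearly all actives have a fitted effect of over 55% in size.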 As to conditions: EPAC1 Rap1B-BODIPY-GDP exchange, fluorescence; activity, negative = inhibition: at 115 µM (top of the series). The method in brief:
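Released BODIPY-GDP fluoresces less than Rap1-bound BODIPY-GDP; the signal is followed at 480/540 nm at 5-min intervals over 30 min, after 5 min at room temperature. Reactions contain 100 nM EPAC1, 250 nM RAP1B-BODIPY-GDP and 50 uM GDP; results are normalized to ATA and DMSO.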

Experiment [3] has as its target Rap guanine nucleotide exchange factor 4 (Homo sapiens) (UniProt Q8WZA2). In words: Confirmatory qHTS for agonist of cAMP-regulated guanine nucleotide exchange factor 4 (EPAC2) (AID 1645884).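 Further: nucleotide exchange releases bodipy-GDP from Rap1 and this lowers its fluorescence; nearly all actives have a fitted effect of over 65% in size.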 Further: potency means the concentration at half of the fitted maximal effect. On activation: on the % scale 0 is the no-effect control and ±100 the full control effect.
Experiment [4] has the same target. The experiment in a line: Confirmatory qHTS for antagonist of cAMP-regulated guanine nucleotide exchange factor 4 (EPAC2) (AID 1645885). Further: on the % scale 0 is the no-effect control and ±100 the full control effect; nearly all actives have a fitted effect of over 25% in size.
Experiment [5] addresses Rap guanine nucleotide exchange factor 3 (Homo sapiens) (UniProt O95398). The experiment in a line: Counterscreen qHTS for antagonist of cAMP-regulated guanine nucleotide exchange factor 3 (EPAC1) (AID 1645888). Further: % of control where 0% means no effect. An outline of the steps:
(§1)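 Measured: fluorescence of BODIPY-GDP bound to Rap1B, which falls as exchange proceeds. Conditions include 50 uM competing GDP, 5 and 30 min reads, and a later cAMP challenge for antagonist detection.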

The target is the same in experiment [6]. In words: Counterscreen qHTS for agonist of cAMP-regulated guanine nucleotide exchange factor 3 (EPAC1) (AID 1645889). Further: nearly all actives have a fitted effect of over 40% in size. Further: potency means the concentration at half of the fitted maximal effect. On activation: % of control where 0% means no effect. The method in brief:
as §1

Results filed as inconclusive are left out. A number with no mark means an inactive call. Activity calls are given as the source filed them. The call rests on the fitted dose curve; in most records, active means well fitted curve in the direction sought with a large enough effect; inconclusive means small, poorly fitted or top-dose-only effect, or another doubt; inactive means no such curve, though single readings can be large; an effect the other way counts as inactive or inconclusive.

We go through 14 molecules from PubChem BioAssay (NCATS).

Rap guanine nucleotide exchange factor 3 (Homo sapiens), sequence (O95398 whole entry, looked up): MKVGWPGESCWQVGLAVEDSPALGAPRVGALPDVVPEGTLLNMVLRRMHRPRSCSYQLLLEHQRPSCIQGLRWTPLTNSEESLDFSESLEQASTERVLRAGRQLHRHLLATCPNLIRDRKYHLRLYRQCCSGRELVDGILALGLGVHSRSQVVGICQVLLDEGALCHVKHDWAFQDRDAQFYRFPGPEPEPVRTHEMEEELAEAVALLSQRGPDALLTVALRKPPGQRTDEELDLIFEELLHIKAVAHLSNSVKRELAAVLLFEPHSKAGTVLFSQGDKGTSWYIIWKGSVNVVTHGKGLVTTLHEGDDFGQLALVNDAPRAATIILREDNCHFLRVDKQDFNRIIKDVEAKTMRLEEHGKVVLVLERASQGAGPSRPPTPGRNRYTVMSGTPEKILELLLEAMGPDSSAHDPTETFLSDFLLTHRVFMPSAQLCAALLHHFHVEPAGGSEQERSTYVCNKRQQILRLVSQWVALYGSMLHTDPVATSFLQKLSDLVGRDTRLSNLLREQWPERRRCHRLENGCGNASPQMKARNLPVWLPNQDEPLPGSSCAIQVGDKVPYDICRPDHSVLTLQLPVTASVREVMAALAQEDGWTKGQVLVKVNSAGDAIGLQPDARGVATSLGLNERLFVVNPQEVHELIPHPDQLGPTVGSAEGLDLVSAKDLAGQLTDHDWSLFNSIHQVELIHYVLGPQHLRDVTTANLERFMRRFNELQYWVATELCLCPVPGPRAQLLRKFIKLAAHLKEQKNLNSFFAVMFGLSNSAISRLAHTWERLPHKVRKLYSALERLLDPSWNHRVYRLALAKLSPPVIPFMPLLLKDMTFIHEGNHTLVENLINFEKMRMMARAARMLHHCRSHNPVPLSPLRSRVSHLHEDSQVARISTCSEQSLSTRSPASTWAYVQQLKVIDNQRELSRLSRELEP
Rap guanine nucleotide exchange factor 4 (Homo sapiens), sequence (Q8WZA2 whole entry, looked up): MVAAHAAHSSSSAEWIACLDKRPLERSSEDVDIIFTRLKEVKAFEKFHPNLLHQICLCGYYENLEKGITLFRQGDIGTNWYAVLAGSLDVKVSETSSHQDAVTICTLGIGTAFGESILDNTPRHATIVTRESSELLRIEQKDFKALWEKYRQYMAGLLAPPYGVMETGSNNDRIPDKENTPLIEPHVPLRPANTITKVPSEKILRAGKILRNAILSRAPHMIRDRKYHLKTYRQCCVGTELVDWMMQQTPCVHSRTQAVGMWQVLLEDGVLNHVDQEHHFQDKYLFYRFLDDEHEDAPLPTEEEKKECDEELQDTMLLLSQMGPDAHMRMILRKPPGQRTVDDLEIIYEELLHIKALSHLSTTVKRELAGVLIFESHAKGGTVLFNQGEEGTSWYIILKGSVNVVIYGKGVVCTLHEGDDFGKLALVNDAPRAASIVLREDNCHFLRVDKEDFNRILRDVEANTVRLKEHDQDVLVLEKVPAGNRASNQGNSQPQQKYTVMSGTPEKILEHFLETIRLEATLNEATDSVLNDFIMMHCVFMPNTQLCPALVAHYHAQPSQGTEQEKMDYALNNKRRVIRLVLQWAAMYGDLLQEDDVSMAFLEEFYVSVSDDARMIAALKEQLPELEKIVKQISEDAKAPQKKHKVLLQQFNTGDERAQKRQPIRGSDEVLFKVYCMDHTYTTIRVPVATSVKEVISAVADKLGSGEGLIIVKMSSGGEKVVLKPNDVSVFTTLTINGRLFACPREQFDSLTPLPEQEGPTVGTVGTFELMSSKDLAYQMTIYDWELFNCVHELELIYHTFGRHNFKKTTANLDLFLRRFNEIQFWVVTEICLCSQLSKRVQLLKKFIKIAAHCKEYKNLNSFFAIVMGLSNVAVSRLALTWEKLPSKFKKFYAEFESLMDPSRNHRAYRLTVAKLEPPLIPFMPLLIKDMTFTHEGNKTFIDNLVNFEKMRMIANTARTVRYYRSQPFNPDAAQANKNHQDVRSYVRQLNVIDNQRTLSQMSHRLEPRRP
Tumor susceptibility gene 101 protein (Homo sapiens), sequence (Q99816 whole entry, looked up, the tested form may be a part): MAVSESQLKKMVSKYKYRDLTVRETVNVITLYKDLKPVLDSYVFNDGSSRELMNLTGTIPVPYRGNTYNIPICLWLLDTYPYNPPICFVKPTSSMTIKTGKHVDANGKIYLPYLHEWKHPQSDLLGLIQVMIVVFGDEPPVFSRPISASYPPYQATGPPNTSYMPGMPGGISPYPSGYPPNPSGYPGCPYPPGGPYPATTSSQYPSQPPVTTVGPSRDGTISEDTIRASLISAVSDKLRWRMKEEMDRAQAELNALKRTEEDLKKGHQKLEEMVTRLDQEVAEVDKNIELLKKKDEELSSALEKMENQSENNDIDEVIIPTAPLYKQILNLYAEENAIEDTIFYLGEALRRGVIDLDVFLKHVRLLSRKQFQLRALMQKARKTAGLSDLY

In the case of `Nc1ccc2c3c(cccc13)C(=O)N(c1ccccc1)C2=O`, the Potency was 3.66 µM (active) in experiment [1] and 100 µM (active) in experiment [3]. The Potency result in experiment [2] and in experiment [4] was “inactive” in each case.
Regarding `O=S1(=O)C=C(Oc2ccc3ccccc3c2)c2ccccc21`, the Potency result in experiment [2] was “inactive”. In addition, in experiment [3], the activation was -2.76% [at 17.1 µM, percent relative to cAMP agonist control]. For the same molecule, in experiment [5], the activity change, negative = inhibition was 21.2% [at 30.8 µM].
With `COc1ccc2c3c(cccc13)C(=O)CC2`, the Potency in experiment [1] was 18.3 µM (active); in experiment [3] it was 112 µM (active); in experiment [6] it was 31.6 µM (active). Besides, the Potency entry in experiment [2] and in experiment [4] was “inactive” each time.
As to `O=C1CSC(c2ccc(Cl)c(Cl)c2)N1c1nccs1` (stereo unspecified), the Potency entry in experiment [2], in experiment [3] and in experiment [5] was “inactive” in each case.
As for `O=C(NCCOc1ccc(F)cc1)c1ccccc1SCc1ccccc1`, the Potency result in experiment [2] is “inactive”. In addition, in experiment [3], the activation is 7.88% [at 17.1 µM, percent relative to cAMP agonist control]. Moreover, the activity change, negative = inhibition in experiment [5] is 18.3% [at 30.8 µM].
In the case of `Cc1ccccc1C(=O)O/N=C(\c1ccccc1)c1ccccn1`, the Potency result in experiment [2] was “inactive”. Also, the activation in experiment [3] is 8.13% [at 17.1 µM, percent relative to cAMP agonist control]. The activity change, negative = inhibition in experiment [5] is 3.56% [at 30.8 µM].
Consider `CCN(CC)c1ccc(/C=C(\C#N)C(=O)c2ccc(Br)cc2)cc1`, for which the Potency result in experiment [1], in experiment [2], in experiment [4] and in experiment [5] was “inactive” in each case. For the same molecule, the Potency in experiment [3] was 112 µM (active).
As for `O=C(NCc1ccc(F)cc1)c1cccc2c1C(=O)c1ccc(N3CCC(Cc4ccccc4)CC3)cc1S2(=O)=O`, in experiment [1], the Potency was 10.3 µM (active). In addition, the Potency entry in experiment [2] and in experiment [4] was “inactive” throughout. In addition, in experiment [3], the activation was 30% [at 17.1 µM, percent relative to cAMP agonist control]. Moreover, the activity change, negative = inhibition in experiment [5] is 83.7% [at 30.8 µM].
`Cc1ccc2oc(=O)n(Cc3ccccc3)c2c1`: the Potency entry in experiment [2] is “inactive”. Also, the activation in experiment [3] was 5.26% [at 17.1 µM, percent relative to cAMP agonist control]. Also, the activity change, negative = inhibition in experiment [5] is 1.72% [at 30.8 µM].
Regarding `Brc1ccccc1Cn1c(-c2cncs2)nc2ccccc21`, the Potency result in experiment [2], in experiment [3] and in experiment [5] was “inactive” each time.
Consider `COCCN1C(=O)/C(=C/c2ccc(N3CCCC3)cc2)SC1=S`, for which the Potency entry in experiment [2] and in experiment [5] was “inactive” each time. The Potency in experiment [3] was 112 µM (active).
Turning to `Cc1ccc(-c2nc3ccc(C)cn3c2CC2CCCCC2)cc1`, the Potency entry in experiment [2], in experiment [4] and in experiment [5] was “inactive” each time.
With `COC(=O)C1=NN(c2ccc(C)cc2)C2(S1)SC(C(C)=O)=C(C)N2c1ccccc1` (stereo unspecified), the Potency entry in experiment [2], in experiment [5] and in experiment [6] was “inactive” each time. In experiment [3], the Potency was 100 µM (active).
As for `O=C(C1=NN(c2ccccc2)C2C(=O)N(c3ccccc3)C(=O)C12)c1ccccc1` (stereo unspecified), the Potency entry in experiment [1] and in experiment [2] was “inactive” in each case. Besides, the activation in experiment [3] was 11% [at 17.1 µM, percent relative to cAMP agonist control]. Also, the Potency in experiment [6] was 15.8 µM (active).
